# Test results reported in PMC7862700, “An all-to-all approach to the identification of sequence-specific readers for epigenetic DNA modifications on cytosine”.
# Assays:
# Assay in all cases: DAPPL (digital affinity profiling via proximity ligation, sequencing); 10 mM Tris-HCl pH 7.5, 50 mM NaCl, 1 mM DTT, 4% glycerol, room temperature, 30 min; GST-TFs on glutathione beads, 16-mer random dsDNA library, 0.1% formaldehyde crosslink after washing; high values mean tight binding
# [1] = molecular target: T1, FLI1 (Homo sapiens, UniProt Q01543 1-452); conditions: protein: recombinant; tags: N-terminal GST; dsDNA, one strand shown
# T1 sequence: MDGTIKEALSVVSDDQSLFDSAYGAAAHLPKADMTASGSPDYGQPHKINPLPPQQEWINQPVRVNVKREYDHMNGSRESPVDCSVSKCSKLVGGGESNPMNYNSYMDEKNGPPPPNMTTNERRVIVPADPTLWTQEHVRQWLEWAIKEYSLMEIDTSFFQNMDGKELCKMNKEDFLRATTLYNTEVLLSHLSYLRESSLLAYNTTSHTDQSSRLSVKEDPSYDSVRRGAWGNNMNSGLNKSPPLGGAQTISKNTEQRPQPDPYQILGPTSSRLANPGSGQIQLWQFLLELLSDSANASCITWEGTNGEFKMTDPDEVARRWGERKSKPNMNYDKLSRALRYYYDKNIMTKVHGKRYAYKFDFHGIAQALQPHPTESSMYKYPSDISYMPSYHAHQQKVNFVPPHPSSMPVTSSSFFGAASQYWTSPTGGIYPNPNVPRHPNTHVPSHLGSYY
# Summary of the method: (§1)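 Binding signal is given per hexamer as its read frequency for a factor divided by its frequency in the tag-only sample. GST-fused human transcription factors were expressed in yeast, captured on glutathione beads, barcoded with DNA and pooled with that sample, then incubated with 200 nmole of a 16-mer random double-stranded DNA library in Tris/NaCl/DTT/glycerol buffer for 30 min at room temperature. The pools were then washed, crosslinked, proximity-ligated, amplified by PCR and sequenced on an Illumina NextSeq500.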
# [2] = molecular target: T2, ELK1 (Homo sapiens, UniProt P19419 1-428); conditions: protein: recombinant; tags: N-terminal GST; dsDNA, one strand shown
# T2 sequence: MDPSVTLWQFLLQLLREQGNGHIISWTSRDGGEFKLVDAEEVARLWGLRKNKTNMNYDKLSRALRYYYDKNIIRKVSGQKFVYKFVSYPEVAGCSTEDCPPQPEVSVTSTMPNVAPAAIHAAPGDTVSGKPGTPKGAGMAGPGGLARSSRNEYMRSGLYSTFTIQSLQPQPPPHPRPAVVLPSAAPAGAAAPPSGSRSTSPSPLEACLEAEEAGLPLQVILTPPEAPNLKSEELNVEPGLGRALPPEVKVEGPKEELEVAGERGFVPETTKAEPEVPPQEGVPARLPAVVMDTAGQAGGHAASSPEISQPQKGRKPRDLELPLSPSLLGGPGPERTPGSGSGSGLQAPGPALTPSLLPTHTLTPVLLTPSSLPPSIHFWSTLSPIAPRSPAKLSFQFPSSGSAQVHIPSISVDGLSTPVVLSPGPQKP
# Summary of the method: as §1
# [3] = molecular target: T3, GABPA (Homo sapiens, UniProt Q06546 1-454); conditions: protein: recombinant; tags: N-terminal GST; dsDNA, one strand shown
# T3 sequence: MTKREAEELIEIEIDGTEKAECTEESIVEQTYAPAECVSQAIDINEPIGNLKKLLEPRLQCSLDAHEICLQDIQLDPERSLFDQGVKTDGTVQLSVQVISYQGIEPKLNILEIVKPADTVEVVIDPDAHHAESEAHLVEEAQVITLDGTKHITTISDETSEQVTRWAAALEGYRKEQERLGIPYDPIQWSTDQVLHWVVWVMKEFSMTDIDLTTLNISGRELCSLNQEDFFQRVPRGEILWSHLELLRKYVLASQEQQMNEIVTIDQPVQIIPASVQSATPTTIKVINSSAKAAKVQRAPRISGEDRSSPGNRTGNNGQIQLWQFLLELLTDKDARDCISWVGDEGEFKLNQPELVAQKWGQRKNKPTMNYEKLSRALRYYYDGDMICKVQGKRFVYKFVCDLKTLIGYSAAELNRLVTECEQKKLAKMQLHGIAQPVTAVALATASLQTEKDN
# Summary of the method: as §1
# [4] = molecular target: T4, ERG (Homo sapiens, UniProt P11308 1-479); conditions: protein: recombinant; tags: N-terminal GST; dsDNA, one strand shown
# T4 sequence: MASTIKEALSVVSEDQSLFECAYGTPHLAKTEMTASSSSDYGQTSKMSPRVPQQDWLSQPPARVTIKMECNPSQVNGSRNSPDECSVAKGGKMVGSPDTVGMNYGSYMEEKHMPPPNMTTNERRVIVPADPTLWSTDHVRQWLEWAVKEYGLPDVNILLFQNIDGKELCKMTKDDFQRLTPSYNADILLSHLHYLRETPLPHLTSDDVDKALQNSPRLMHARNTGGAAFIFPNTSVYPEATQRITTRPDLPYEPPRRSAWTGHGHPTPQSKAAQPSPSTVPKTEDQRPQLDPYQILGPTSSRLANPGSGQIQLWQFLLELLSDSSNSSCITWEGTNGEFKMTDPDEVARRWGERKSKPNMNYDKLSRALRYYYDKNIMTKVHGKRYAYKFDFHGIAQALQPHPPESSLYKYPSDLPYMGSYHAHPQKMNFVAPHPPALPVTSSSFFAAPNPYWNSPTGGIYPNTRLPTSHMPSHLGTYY
# Summary of the method: as §1
# [5] = molecular target: ELF1 (Homo sapiens, UniProt P32519 1-619); conditions: protein: recombinant; tags: N-terminal GST; dsDNA, one strand shown
# Summary of the method: as §1
# [6] = molecular target: T5, EHF (Homo sapiens, UniProt Q9NZC4 1-300); conditions: protein: recombinant; tags: N-terminal GST; dsDNA, one strand shown
# T5 sequence: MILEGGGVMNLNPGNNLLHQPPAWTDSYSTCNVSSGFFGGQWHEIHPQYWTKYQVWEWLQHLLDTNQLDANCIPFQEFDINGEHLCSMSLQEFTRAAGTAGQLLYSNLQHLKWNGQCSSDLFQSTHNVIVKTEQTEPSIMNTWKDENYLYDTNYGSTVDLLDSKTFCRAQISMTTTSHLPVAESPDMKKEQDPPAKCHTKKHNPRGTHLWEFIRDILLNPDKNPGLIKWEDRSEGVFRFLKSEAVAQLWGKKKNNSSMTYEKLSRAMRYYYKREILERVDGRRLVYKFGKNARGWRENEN
# Summary of the method: as §1
# [7] = molecular target: SPI1 (Homo sapiens, UniProt P17947 1-270); conditions: protein: recombinant; tags: N-terminal GST; dsDNA, one strand shown
# Summary of the method: as §1
# [8] = molecular target: SPIB (Homo sapiens, UniProt Q01892 1-262); conditions: protein: recombinant; tags: N-terminal GST; dsDNA, one strand shown
# Summary of the method: as §1
# [9] = molecular target: T6, ELK3 (Homo sapiens, UniProt P41970 1-407); conditions: protein: recombinant; tags: N-terminal GST; dsDNA, one strand shown
# T6 sequence: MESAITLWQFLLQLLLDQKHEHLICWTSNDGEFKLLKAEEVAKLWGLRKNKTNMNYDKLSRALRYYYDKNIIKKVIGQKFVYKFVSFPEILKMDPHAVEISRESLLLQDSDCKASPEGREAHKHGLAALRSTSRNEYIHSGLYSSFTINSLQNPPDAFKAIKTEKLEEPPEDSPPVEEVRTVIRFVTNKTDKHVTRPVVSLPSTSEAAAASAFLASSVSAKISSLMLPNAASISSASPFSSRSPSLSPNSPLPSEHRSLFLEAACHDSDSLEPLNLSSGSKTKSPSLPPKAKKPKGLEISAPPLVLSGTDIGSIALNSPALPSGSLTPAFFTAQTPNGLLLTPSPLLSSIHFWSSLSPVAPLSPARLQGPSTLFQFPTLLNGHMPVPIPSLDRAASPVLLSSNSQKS
# Summary of the method: as §1
# [10] = molecular target: T7, FEV (Homo sapiens, UniProt Q99581 1-238); conditions: protein: recombinant; tags: N-terminal GST; dsDNA, one strand shown
# T7 sequence: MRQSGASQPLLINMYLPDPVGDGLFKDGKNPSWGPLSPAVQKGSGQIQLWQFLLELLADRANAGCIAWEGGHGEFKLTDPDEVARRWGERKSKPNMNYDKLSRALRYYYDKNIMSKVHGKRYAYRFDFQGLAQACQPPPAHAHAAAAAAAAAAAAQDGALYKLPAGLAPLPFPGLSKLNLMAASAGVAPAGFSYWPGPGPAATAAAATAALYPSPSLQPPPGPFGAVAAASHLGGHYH
# Summary of the method: as §1
# [11] = molecular target: ETV5 (Homo sapiens, UniProt P41161 1-510); conditions: protein: recombinant; tags: N-terminal GST; dsDNA, one strand shown
# Summary of the method: as §1
# [12] = molecular target: HSF1 (Homo sapiens, UniProt Q00613 1-529); conditions: protein: recombinant; tags: N-terminal GST; chain copies: 3; dsDNA, one strand shown
# Summary of the method: as §1
# [13] = molecular target: T8, SPIC (Homo sapiens, UniProt Q8N5J4 1-248); conditions: protein: recombinant; tags: N-terminal GST; dsDNA, one strand shown
# T8 sequence: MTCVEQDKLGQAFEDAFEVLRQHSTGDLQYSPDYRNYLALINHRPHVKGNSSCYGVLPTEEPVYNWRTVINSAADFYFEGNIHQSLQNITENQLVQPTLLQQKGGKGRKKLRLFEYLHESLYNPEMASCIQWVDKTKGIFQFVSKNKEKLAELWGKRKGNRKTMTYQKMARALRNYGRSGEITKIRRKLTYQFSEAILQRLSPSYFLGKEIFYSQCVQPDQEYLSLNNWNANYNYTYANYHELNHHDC
# Summary of the method: as §1
# [14] = molecular target: ELF4 (Homo sapiens, UniProt Q99607 1-663); conditions: protein: recombinant; tags: N-terminal GST; dsDNA, one strand shown
# Summary of the method: as §1
# [15] = molecular target: T9, ELK4 (Homo sapiens, UniProt P28324-2 1-405); conditions: protein: recombinant; tags: N-terminal GST; dsDNA, one strand shown
# T9 sequence: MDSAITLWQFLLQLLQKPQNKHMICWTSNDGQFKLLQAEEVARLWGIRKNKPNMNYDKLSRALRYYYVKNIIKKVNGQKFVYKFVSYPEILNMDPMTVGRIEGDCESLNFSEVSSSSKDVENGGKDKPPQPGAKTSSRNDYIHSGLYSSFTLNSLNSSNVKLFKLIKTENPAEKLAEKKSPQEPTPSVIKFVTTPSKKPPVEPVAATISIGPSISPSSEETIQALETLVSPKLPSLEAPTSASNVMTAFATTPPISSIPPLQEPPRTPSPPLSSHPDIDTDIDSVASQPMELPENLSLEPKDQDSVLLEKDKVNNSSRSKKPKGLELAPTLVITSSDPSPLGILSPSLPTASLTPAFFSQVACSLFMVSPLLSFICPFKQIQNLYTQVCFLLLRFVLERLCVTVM
# Summary of the method: as §1
# [16] = molecular target: T10, ETV2 (Homo sapiens, UniProt O00321 1-342); conditions: protein: recombinant; tags: N-terminal GST; dsDNA, one strand shown
# T10 sequence: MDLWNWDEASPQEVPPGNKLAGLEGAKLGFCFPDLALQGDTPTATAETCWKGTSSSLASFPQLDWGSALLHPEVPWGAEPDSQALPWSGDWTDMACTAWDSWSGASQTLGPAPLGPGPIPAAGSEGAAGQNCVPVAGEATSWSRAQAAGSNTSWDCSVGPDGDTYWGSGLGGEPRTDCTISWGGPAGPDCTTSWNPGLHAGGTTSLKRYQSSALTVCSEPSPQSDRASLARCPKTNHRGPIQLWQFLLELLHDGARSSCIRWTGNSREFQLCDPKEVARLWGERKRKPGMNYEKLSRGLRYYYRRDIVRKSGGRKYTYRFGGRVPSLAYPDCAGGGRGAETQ
# Summary of the method: as §1
# [17] = molecular target: T11, ELF3 (Homo sapiens, UniProt P78545 1-371); conditions: protein: recombinant; tags: N-terminal GST; dsDNA, one strand shown
# T11 sequence: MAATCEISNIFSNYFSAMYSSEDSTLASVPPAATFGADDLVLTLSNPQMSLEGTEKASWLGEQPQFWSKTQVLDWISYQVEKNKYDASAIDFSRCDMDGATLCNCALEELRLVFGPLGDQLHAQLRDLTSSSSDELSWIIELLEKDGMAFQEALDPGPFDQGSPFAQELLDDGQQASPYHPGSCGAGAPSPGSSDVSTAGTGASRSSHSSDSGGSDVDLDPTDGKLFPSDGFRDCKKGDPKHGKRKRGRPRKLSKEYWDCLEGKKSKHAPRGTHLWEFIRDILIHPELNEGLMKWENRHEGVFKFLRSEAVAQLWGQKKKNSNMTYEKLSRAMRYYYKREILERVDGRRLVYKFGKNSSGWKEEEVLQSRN
# Summary of the method: as §1
# [18] = molecular target: CRX (Homo sapiens, UniProt O43186 1-299); conditions: protein: recombinant; tags: N-terminal GST; dsDNA, one strand shown
# Summary of the method: as §1
# [19] = molecular target: ETV1 (Homo sapiens, UniProt P50549 1-477); conditions: protein: recombinant; tags: N-terminal GST; dsDNA, one strand shown
# Summary of the method: as §1
# HSF1, sequence (Q00613 whole entry): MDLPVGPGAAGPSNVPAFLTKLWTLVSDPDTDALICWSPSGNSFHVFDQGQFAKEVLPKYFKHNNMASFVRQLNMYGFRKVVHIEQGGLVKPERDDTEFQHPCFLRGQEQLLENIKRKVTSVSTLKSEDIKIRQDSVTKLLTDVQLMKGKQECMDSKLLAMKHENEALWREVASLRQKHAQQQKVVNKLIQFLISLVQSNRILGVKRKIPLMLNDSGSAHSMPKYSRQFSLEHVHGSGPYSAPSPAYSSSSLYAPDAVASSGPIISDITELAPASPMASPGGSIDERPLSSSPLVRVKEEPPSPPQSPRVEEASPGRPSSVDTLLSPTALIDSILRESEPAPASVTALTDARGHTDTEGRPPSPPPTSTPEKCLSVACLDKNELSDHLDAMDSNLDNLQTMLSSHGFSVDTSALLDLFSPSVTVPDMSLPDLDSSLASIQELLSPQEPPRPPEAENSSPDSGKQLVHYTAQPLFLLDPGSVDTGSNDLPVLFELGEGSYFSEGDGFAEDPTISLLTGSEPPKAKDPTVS
# SPIB, sequence (Q01892 whole entry): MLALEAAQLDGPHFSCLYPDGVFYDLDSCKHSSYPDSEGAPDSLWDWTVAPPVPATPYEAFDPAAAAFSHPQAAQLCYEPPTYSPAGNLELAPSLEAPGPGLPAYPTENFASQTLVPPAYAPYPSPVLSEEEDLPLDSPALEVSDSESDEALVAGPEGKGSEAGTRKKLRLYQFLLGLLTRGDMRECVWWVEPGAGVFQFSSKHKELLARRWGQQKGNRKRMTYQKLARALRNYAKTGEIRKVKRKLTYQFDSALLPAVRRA
# ELF4, sequence (Q99607 whole entry): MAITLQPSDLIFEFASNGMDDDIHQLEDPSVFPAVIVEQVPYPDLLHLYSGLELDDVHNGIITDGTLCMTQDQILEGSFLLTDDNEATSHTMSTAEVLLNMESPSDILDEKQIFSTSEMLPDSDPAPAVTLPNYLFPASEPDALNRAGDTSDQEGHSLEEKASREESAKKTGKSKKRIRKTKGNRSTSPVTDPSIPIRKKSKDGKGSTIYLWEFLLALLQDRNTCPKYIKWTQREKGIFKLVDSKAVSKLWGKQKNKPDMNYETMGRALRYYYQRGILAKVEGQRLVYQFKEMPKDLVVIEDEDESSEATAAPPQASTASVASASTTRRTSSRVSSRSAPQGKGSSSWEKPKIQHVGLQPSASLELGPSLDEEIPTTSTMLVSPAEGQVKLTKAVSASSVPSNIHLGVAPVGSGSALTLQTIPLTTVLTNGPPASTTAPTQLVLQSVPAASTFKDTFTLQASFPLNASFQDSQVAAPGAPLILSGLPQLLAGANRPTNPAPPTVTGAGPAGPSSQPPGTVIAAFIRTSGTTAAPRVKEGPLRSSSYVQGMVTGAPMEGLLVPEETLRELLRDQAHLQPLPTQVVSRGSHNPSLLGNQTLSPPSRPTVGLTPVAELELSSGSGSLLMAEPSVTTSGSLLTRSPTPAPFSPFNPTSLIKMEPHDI
# ETV5, sequence (P41161 whole entry): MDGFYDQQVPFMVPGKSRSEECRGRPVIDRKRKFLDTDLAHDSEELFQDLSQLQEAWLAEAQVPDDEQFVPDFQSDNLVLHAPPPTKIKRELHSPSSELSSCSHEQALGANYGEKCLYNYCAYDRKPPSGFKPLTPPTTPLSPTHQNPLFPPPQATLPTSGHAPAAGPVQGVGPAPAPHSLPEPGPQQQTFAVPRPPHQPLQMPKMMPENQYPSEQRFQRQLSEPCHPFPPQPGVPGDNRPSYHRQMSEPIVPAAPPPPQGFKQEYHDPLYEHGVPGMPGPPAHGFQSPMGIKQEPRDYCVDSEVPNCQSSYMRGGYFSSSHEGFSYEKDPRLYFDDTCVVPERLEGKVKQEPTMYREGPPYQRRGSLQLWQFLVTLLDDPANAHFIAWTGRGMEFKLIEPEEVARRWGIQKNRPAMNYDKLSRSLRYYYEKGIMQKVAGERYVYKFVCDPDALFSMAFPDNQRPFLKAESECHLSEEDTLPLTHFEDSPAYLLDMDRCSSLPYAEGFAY
# ETV1, sequence (P50549 whole entry): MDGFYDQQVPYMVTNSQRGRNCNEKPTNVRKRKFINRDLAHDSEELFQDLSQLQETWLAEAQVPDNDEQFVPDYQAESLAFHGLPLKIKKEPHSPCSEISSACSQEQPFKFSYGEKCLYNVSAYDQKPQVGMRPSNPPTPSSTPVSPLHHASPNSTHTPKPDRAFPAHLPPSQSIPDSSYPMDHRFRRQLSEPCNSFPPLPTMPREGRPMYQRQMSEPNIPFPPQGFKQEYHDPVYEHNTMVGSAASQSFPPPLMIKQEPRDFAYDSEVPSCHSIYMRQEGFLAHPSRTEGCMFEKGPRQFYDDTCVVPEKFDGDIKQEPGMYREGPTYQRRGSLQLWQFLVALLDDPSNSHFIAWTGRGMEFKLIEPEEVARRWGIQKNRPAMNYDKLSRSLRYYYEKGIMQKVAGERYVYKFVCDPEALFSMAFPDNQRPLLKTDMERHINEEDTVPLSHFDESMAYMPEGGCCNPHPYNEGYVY
# CRX, sequence (O43186 whole entry): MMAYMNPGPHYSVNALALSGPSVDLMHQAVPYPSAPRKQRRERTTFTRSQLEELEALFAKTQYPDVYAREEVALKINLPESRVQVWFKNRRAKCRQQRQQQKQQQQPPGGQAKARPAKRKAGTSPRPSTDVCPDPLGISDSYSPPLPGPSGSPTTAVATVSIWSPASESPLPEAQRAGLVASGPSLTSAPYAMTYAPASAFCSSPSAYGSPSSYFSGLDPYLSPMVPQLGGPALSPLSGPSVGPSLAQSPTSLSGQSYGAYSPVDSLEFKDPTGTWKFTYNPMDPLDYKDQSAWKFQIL
# ELF1, sequence (P32519 whole entry): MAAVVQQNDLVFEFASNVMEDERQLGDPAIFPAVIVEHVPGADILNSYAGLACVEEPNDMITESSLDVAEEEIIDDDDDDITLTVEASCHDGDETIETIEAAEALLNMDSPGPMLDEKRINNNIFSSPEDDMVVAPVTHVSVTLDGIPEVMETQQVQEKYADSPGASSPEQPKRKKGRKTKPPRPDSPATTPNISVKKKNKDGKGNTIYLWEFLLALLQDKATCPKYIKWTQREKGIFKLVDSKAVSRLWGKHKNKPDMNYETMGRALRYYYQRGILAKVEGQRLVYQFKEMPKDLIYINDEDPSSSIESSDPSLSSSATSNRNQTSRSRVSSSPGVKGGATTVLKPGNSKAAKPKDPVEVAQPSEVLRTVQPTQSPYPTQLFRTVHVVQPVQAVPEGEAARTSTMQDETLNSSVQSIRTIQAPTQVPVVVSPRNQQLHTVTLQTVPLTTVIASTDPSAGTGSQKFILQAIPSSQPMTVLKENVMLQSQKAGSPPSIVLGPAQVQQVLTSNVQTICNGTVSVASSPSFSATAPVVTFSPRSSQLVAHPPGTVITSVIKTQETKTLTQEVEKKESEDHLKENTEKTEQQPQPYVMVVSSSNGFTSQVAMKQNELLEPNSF
sequence,measurement,setting,value
AAAACT,binding signal,[1],"1.23 fold enrichment (6-mer frequency, TF over GST control)"
same,binding signal,[2],"1.16 fold enrichment (6-mer frequency, TF over GST control)"
same,binding signal,[3],"1.15 fold enrichment (6-mer frequency, TF over GST control)"
same,binding signal,[4],"1.17 fold enrichment (6-mer frequency, TF over GST control)"
same,binding signal,[5],"1.25 fold enrichment (6-mer frequency, TF over GST control)"
same,binding signal,[6],"1.24 fold enrichment (6-mer frequency, TF over GST control)"
same,binding signal,[7],"1.17 fold enrichment (6-mer frequency, TF over GST control)"
same,binding signal,[8],"1.23 fold enrichment (6-mer frequency, TF over GST control)"
same,binding signal,[9],"1.19 fold enrichment (6-mer frequency, TF over GST control)"
same,binding signal,[10],"1.16 fold enrichment (6-mer frequency, TF over GST control)"
same,binding signal,[11],"1.15 fold enrichment (6-mer frequency, TF over GST control)"
same,binding signal,[12],"1.18 fold enrichment (6-mer frequency, TF over GST control)"
same,binding signal,[13],"1.23 fold enrichment (6-mer frequency, TF over GST control)"
same,binding signal,[14],"1.21 fold enrichment (6-mer frequency, TF over GST control)"
same,binding signal,[15],"1.1 fold enrichment (6-mer frequency, TF over GST control)"
same,binding signal,[16],"1.19 fold enrichment (6-mer frequency, TF over GST control)"
same,binding signal,[17],"1.12 fold enrichment (6-mer frequency, TF over GST control)"
same,binding signal,[18],"1.16 fold enrichment (6-mer frequency, TF over GST control)"
same,binding signal,[19],"1.13 fold enrichment (6-mer frequency, TF over GST control)"
